Assay outcomes (PubChem BioAssay)
An excerpt weighted towards active compounds, which were near 0.49% of everything screened.
PGK inhibitor – inhibitors of T. brucei phosphoglycerate kinase; P07378; PGK/GAPDH coupled, Kinase-Glo luminescence, 60 min; Potency, µM (doses to about 57.5 µM), for the others: top-dose activity change, negative = inhibition, actives largely listed as inhibitors; 380,000 compounds, 0.043% hits; AID 602233; note: potency is the fitted concentration of half-maximal effect; % is set by controls: 0 for no effect and ±100 for the full control effect; nearly all actives have a fitted effect of over 60% in size
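Luminescent ATP detection (Kinase-Glo Plus) follows a 60-minute room-temperature incubation, with wells lacking PGK as controls. Buffer: 100 mM TEA (pH 7.6), 5 mM MgCl2, 0.01% Tween-20. Coupling enzyme GAPDH (100 nM final) supplies unstable 1,3-BPG in-well.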
Vif-APOBEC3G blk – inhibitors of Vif-APOBEC3G interaction; HeLa A3G-eYFP + Vif (tagged APOBEC3G with the HIV-1 protein that degrades it), YFP fluorescence, overnight; 410,000 compounds, 0.076% hits; AID 602310; Potency, µM (titrated, usually from 46.1 µM), inactives show at the top dose activity, negative = active, usual class: inhibitors; Q9HC16; note: potency is the fitted concentration of half-maximal effect; % is set by controls: 0 for no effect and ±100 for the full control effect; nearly all actives have a fitted effect of over 60% in size
Target sequence (Q9HC16 whole entry, looked up): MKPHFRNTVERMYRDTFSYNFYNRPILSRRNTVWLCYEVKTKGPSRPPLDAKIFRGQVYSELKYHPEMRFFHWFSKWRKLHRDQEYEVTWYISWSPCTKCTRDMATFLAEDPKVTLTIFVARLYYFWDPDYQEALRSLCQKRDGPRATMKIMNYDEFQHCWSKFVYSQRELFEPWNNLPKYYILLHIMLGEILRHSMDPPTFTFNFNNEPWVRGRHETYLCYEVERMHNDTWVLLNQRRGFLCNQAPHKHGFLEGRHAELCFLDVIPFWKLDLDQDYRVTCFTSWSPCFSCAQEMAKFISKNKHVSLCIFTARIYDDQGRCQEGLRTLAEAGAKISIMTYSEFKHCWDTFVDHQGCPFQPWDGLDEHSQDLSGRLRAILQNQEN
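Read-out is eYFP fluorescence (Ex 488/Em 500-530) from Vif-expressing HeLa A3G-eYFP cells; more signal means A3G escaped Vif-mediated degradation. Cells plated overnight, compound pinned in, incubated overnight at 37 deg C.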
mIDH1 inhibitor – inhibitors of human mutant IDH1 R132H; 390,000 compounds, 0.093% hits; O75874; Potency, µM (doses to about 76.6 µM), inactives show top-dose activity change, negative = inhibition, actives largely listed as inhibitors; IDH1-R132H enzyme, NADPH consumption, diaphorase/resazurin fluorescence; note: potency is the fitted concentration of half-maximal effect; % is set by controls: 0 for no effect and ±100 for the full control effect; nearly all actives have a fitted effect of over 65% in size
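IDH1-R132H (0.5 ug/mL dispensed) in pH 7.5 Tris buffer was preincubated 30 min with compound, then given a substrate mix of 0.016 mM NADPH and 2 mM alpha-KG for 80 min at room temperature; remaining NADPH was read by diaphorase/resazurin fluorescence.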
Pin1 inh – blocks the human prolyl isomerase Pin1; Q13526; Pin1 FP peptide displacement, HiFluor488, 10 min; Potency, µM (titrated, usually from 115 µM), for inactives: top-dose activity, negative = inhibition, hits mostly inhibitors; 390,000 compounds, 0.009% hits; AID 504891; active = well fitted inhibition curve with a large enough effect in the polarisation, with a control signal flat, not every such curve was filed as active; inconclusive = small, poorly fitted or top-dose-only effect, or effect the other way, or a change in a side signal; inactive = no such curve, though single readings can be large or run the other way; the % refers to the polarisation; note: potency is the fitted concentration of half-maximal effect; % is set by controls: 0 for no effect and ±100 for the full control effect
Target sequence (Q13526 whole entry, looked up): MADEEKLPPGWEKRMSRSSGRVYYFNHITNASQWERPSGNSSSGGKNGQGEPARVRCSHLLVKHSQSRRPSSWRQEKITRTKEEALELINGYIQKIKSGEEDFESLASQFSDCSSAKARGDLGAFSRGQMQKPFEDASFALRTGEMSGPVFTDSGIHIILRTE
Vif-APOBEC3F blk – inhibitors of Vif-A3F interaction; HeLa A3F-eYFP + Vif (tagged APOBEC3F with the HIV-1 protein that degrades it), YFP fluorescence increase; Potency, µM (titrated, usually from 46.1 µM), for the others: at the highest dose activity, negative = active; 390,000 compounds, 0.2% hits; note: potency is the fitted concentration of half-maximal effect; % of control where 0% means no effect; nearly all actives have a fitted effect of over 65% in size
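Fluorescence increase (Ex 488/Em 500-530) after overnight compound treatment at 37 deg C flags inhibition of Vif-driven A3F-eYFP loss in stable HeLa A3F-eYFP/Vif cells seeded overnight beforehand.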
LDHA block – inhibitors of human lactate dehydrogenase A; purified LDHA, NADH/diaphorase-resazurin fluorescence; hits give low values; AID 1347041; 480,000 compounds, 0.15% hits; activity change, % (values are at about 110 or 230 µM); P00338; in the data active = activity change below about -30%; inconclusive = mostly about -25% to -30%;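 note: plate controls were DMSO wells for no effect and wells without enzyme for full effect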
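Remaining NADH was detected by diaphorase (0.133 mg/mL) converting 37 µM resazurin to fluorescent resorufin, read at 0 and 20 minutes. The preceding 5-minute room-temperature reaction used 2 nM LDHA, 0.2 mM sodium pyruvate and 0.06 mM NADH at pH 7.4.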
* hit, by the source's call. Unless noted, calls come from the whole dose curve; as a rule, active = well fitted curve in the direction sought with a large enough effect; inconclusive = small, poorly fitted or top-dose-only effect, or another doubt; inactive = no such curve, though single readings can be large; an effect the other way counts as inactive or inconclusive.

O=S(=O)(Nc1nc2ccccc2nc1N1CCCCC1)c1ccc(Cl)cc1 was read as LDHA block -1.
Screening COc1ccc(C(=O)COC(=O)c2csc(Nc3ccc(C)cc3)n2)cc1 returned LDHA block -2.
CCC(C)Sc1cccc(-c2nc3cc(C)ccn3c2NC2CCCCC2)c1 (configuration not stated) was read as PGK inhibitor inactive, Vif-APOBEC3G blk -8%, mIDH1 inhibitor 11%, Pin1 inh 29%, Vif-APOBEC3F blk 22µM* and LDHA block 2.
For O=C(c1cccc(Cl)c1)N1CCN(Cc2ccncc2)CC1 the results were PGK inhibitor -4%, Vif-APOBEC3G blk 2%, mIDH1 inhibitor 1%, Pin1 inh -16%, Vif-APOBEC3F blk -6% and LDHA block -31*.
CCOc1cccc(OCCOCCNC(C)(C)C)c1 was read as PGK inhibitor -1%, Vif-APOBEC3G blk 1%, mIDH1 inhibitor 5%, Pin1 inh -4%, Vif-APOBEC3F blk 8% and LDHA block -32*.
For Cc1cc(C(F)(F)F)c(C#N)c(SCCc2ccccc2)n1 the results were LDHA block -4.
Cn1nnnc1SCC1=C(C(=O)O)N2C(=O)C(NC(=O)C3CC3c3ccccc3)C2SC1 (configuration not stated) was read as PGK inhibitor inconclusive, Vif-APOBEC3G blk 0%, mIDH1 inhibitor 8%, Pin1 inh inconclusive, Vif-APOBEC3F blk inconclusive and LDHA block -1.
For Cc1ncc(C(O)c2ccc(N(C)C)cc2)n1Cc1ccccc1 (configuration not stated) the results were PGK inhibitor -4%, Vif-APOBEC3G blk 0%, mIDH1 inhibitor -2%, Vif-APOBEC3F blk -6% and LDHA block -9.
For COc1ccc(CC(=O)Nc2ccc(C(=O)Nc3ccccc3C(=O)O)cc2)cc1OC the results were PGK inhibitor -8%, Vif-APOBEC3G blk -2%, mIDH1 inhibitor 4%, Pin1 inh -7%, Vif-APOBEC3F blk -4% and LDHA block -37*.
Screening Cc1ccc2oc(C(=O)NCCc3nc(-c4ccccc4)no3)cc(=O)c2c1 returned LDHA block -4.
COC(=O)C(C)Oc1ccc2c(-c3ccccc3)cc(=O)oc2c1 (configuration not stated) was read as LDHA block -32*.
Screening COc1ccc(/C=C/C(=O)c2ccc([N+](=O)[O-])o2)cc1OC returned PGK inhibitor -9%, Vif-APOBEC3G blk 7.9µM*, mIDH1 inhibitor inconclusive, Pin1 inh -3%, Vif-APOBEC3F blk inconclusive and LDHA block 4.
For CCc1ccc(NC(=O)Cn2cc(S(=O)(=O)c3ccc(OC)cc3)c(=O)c3ccccc32)cc1 the results were LDHA block 2.
Screening COc1cc2c(C(F)(F)F)c(-c3ccsc3)oc(=O)c2cc1OC returned PGK inhibitor -6%, Vif-APOBEC3G blk 0%, mIDH1 inhibitor 8%, Pin1 inh 6%, Vif-APOBEC3F blk -7% and LDHA block 1.
Cc1ccnc(NC(=S)NC(=O)/C=C/c2ccco2)c1 was read as PGK inhibitor 0%, Vif-APOBEC3G blk 7.9µM*, mIDH1 inhibitor -2%, Pin1 inh 1%, Vif-APOBEC3F blk -6% and LDHA block 1.
Screening O=C(NC12CC3CC(CC(C3)C1)C2)c1cc(Br)c[nH]1 returned LDHA block 1.
NC(=O)NC(=O)CSc1ncnc2ccccc12 was read as LDHA block 4.
`COc1ccc(CCN2C(=O)c3[nH]nc(-c4ccccc4O)c3C2c2ccc(O)c(OC)c2)cc1` (configuration not stated) gave PGK inhibitor -2%, Vif-APOBEC3G blk -9%, mIDH1 inhibitor -7%, Pin1 inh 4%, Vif-APOBEC3F blk 2% and LDHA block 5.
Screening COc1ccc2c(c1)c1nc3ccccc3nc1n2Cc1ccc(OC(C)C)c(OC)c1 returned PGK inhibitor -3%, Vif-APOBEC3G blk -27%, mIDH1 inhibitor 4%, Pin1 inh inconclusive, Vif-APOBEC3F blk 22µM* and LDHA block 0.
Cc1cccc(/C=N/NC(=O)CCc2ccccc2)c1 was read as LDHA block 7.
`CCCC(=O)N1CCCN(C(C)C(=O)Nc2ccc(F)c(F)c2)CC1` (configuration not stated) gave LDHA block -7.
Cc1[nH]c2ccccc2c1/C=N/Nc1ccc([N+](=O)[O-])cc1 was read as PGK inhibitor -10%, Vif-APOBEC3G blk 10µM*, mIDH1 inhibitor 5%, Pin1 inh inconclusive, Vif-APOBEC3F blk 10µM* and LDHA block 0.
For O=C(NCC1CCCO1)c1nn2c(C(F)(F)F)cc(-c3cc(Br)cs3)nc2c1Br (configuration not stated) the results were PGK inhibitor -8%, Vif-APOBEC3G blk -9%, mIDH1 inhibitor 3%, Pin1 inh inconclusive, Vif-APOBEC3F blk 10µM* and LDHA block 1.
Screening CSc1nnc(NC(=O)c2cc(=O)c3cc(Cl)cc(Cl)c3o2)s1 returned LDHA block 5.
Screening CCc1nnc2sc(-c3ccc(NC(=O)C(c4ccccc4)c4ccccc4)cc3)nn12 returned LDHA block 2.
Cc1cccc(NC(=O)COC(=O)c2n[nH]c(=O)c3ccccc23)c1 was read as LDHA block -9.
`CCC(=O)C1=C(c2ccc(Cl)c(Cl)c2)N(C(=O)CC)n2cnnc2S1` gave LDHA block 2.
`COc1cc(N2CCCC2)c(OC)cc1/C=C(/C#N)c1cccc(F)c1` gave PGK inhibitor -11%, Vif-APOBEC3G blk 5µM*, mIDH1 inhibitor 4%, Pin1 inh inconclusive, Vif-APOBEC3F blk inconclusive and LDHA block 17.
Screening CCCCCCNC(N)=S returned LDHA block 3.
Screening COc1cc(NS(=O)(=O)c2ccc(NC(=O)c3ccc(OC)c(Br)c3)cc2)nc(OC)n1 returned PGK inhibitor -11%, Vif-APOBEC3G blk -5%, mIDH1 inhibitor 10%, Pin1 inh 2%, Vif-APOBEC3F blk 0% and LDHA block -50*.
`COc1ccc(CN2CCN(C(C)C(=O)N(C)Cc3cccc(F)c3)CC2)cc1OC` (configuration not stated) gave Vif-APOBEC3G blk 0%, mIDH1 inhibitor 0%, Pin1 inh 2%, Vif-APOBEC3F blk 2% and LDHA block -34*.
N#Cc1c(-c2ccco2)nc(SCC(=O)Nc2cccc(Cl)c2)[nH]c1=O was read as PGK inhibitor -8%, Vif-APOBEC3G blk 1%, mIDH1 inhibitor 1%, Pin1 inh -13%, Vif-APOBEC3F blk 1% and LDHA block -12.
`Cc1ccccc1C(=O)OCC1CCC[N+]2(C)CCCCC12` (configuration not stated) gave LDHA block 6.
